The source of these data is PubChem BioAssay (NCATS).

The target in assay [1] is Lysosomal acid glucosylceramidase (Homo sapiens) (UniProt P04062). The experiment in a line: Glucocerebrosidase-p2 (AID 348; in the data active = potency below about 10 µM; note: potency is the fitted concentration of half-maximal effect). The note with it: purified GBA, blue fluorogenic substrate, 40 min. In a few lines: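 Compounds titrated from 0.6 nM upwards against 0.2 nM enzyme in pH 5.9 citric acid/KH2PO4, taurocholate, tween-20; blue fluorogenic substrate 80 uM, 40 min room temperature, stopped and read Ex 365/Em 440 for AC50.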
Lysosomal acid glucosylceramidase (Homo sapiens), sequence (P04062 whole entry, looked up): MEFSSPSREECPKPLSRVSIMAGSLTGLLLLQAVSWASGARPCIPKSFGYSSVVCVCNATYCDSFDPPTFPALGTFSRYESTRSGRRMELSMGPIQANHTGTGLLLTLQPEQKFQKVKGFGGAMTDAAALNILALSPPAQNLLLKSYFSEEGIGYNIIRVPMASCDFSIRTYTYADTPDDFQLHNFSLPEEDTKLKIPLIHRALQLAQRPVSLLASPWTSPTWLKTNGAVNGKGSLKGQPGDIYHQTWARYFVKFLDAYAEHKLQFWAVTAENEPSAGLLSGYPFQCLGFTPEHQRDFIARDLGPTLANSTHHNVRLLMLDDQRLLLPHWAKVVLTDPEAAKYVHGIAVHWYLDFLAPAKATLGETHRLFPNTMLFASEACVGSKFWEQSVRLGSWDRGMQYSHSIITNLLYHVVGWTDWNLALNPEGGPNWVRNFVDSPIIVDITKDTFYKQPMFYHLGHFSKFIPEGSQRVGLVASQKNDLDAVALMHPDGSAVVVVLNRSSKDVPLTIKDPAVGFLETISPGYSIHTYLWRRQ

In assay [2] the target is Cytochrome P450 2D6 (Homo sapiens) (UniProt P10635). The experiment in a line: qHTS Assay for Inhibitors and Substrates of Cytochrome P450 2D6 (AID 891). Note: nearly all actives have a fitted effect of over 60% in size. Note: potency is the fitted concentration of half-maximal effect. The gist of the method:
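Human CYP2D6 (5 nM) with 30 uM Luciferin-ME EGE (at Km) in 100 mM KPO4, compound preincubated 10 min, then NADPH regeneration system for 60 min at room temperature. Luciferin read by luminescence; normalized to 1.43 uM quinidine.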

The subject of assay [3] is AS120. The experiment in a line: qHTS profiling for inhibitors of Plasmodium falciparum proliferation (AID 504749). Note: nearly all actives have a fitted effect of over 60% in size. Note: potency is the fitted concentration of half-maximal effect. The note with it: P. falciparum in erythrocytes, SYBR Green DNA, 72 h; series mostly up to 28.7 µM. The gist of the method:
(§1)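 P. falciparum-infected erythrocytes (0.3% parasitemia, 2.5% hematocrit) incubated with compound 72 h at 37 C, 5% CO2. Parasite DNA detected by SYBR Green after lysis, overnight at room temperature; normalised to 0.29 uM artemisinin and DMSO.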
(In general: In qHTS, concentration-response curves come from the screen itself.)

For assay [4], the system named is CP203. Described as above. The note with it: P. falciparum in erythrocytes, SYBR Green DNA, 72 h; series mostly up to 28.7 µM. The gist of the method:
as §1

Assay [5] has as its system CP215. The description is as above. The note with it: P. falciparum in erythrocytes, SYBR Green DNA, 72 h; series mostly up to 28.7 µM. In a few lines: as §1
The subject of assay [6] is CP250. The assay is described as above. The note with it: P. falciparum in erythrocytes, SYBR Green DNA, 72 h; series mostly up to 12.8 µM. The gist of the method: as §1
The subject of assay [7] is CP260. The description is as above. The note with it: P. falciparum in erythrocytes, SYBR Green DNA, 72 h; series mostly up to 28.7 µM. The gist of the method: as §1
Assay [8] has as its system CP265. The description is as above. The note with it: P. falciparum in erythrocytes, SYBR Green DNA, 72 h; series mostly up to 12.8 µM. The gist of the method:
as §1

The subject of assay [9] is CP268. Described as above. The note with it: P. falciparum in erythrocytes, SYBR Green DNA, 72 h; series mostly up to 28.7 µM. In a few lines:
as §1

Assay [10] has as its system CP291. The description is as above. The note with it: P. falciparum in erythrocytes, SYBR Green DNA, 72 h; series mostly up to 28.7 µM. In a few lines: as §1
Assay [11] relates to DIV14. Described as above. The note with it: P. falciparum in erythrocytes, SYBR Green DNA, 72 h; series mostly up to 28.7 µM. The gist of the method:
as §1

Assay [12] concerns DIV17. Described as above. The note with it: P. falciparum in erythrocytes, SYBR Green DNA, 72 h; series mostly up to 28.7 µM. The gist of the method: as §1
Assay [13] deals with ICS. The assay is described as above. The note with it: P. falciparum in erythrocytes, SYBR Green DNA, 72 h; series mostly up to 28.7 µM. In a few lines:
as §1

Assay [14] relates to P93_24. The description is as above. The note with it: P. falciparum in erythrocytes, SYBR Green DNA, 72 h; series mostly up to 28.7 µM. The gist of the method:
as §1

Assay [15] has as its system PC26. The assay is described as above. The note with it: P. falciparum in erythrocytes, SYBR Green DNA, 72 h; series mostly up to 28.7 µM. The gist of the method: as §1
The subject of assay [16] is TAB113. The assay is described as above. The note with it: P. falciparum in erythrocytes, SYBR Green DNA, 72 h; series mostly up to 28.7 µM. In a few lines: as §1
Assay [17] deals with TAB165. The assay is described as above. The note with it: P. falciparum in erythrocytes, SYBR Green DNA, 72 h; series mostly up to 28.7 µM. In a few lines:
as §1

For assay [18], the system named is W2. The description is as above. The note with it: P. falciparum in erythrocytes, SYBR Green DNA, 72 h; series mostly up to 12.8 µM. In a few lines:
as §1

Assay [19] in a line: Cellular Toxicity (caspase-3) Renal Proximal Tubule (AID 667).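 Note: cells exposed to compound for 16 hours at 37 °C before detection; 0% = DMSO basal and 100% = 10 µM staurosporine.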 The note with it: renal proximal tubule cells; at 91.7 µM (top of the series), primary cells freshly taken from rat, solvent-only wells 0%, staurosporine 100% unless noted. The gist of the method:
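AC50 derived by standard Hill fit of concentration-response data, normalized between DMSO basal and 10 uM staurosporine as 100% stimulation. Cells: primary rat kidney proximal tubule, 16 h treatment at 37 °C.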

Assay [20] in a line: qHTS Assay for Identification of Small Molecule Inducers of Hypoxia Response (AID 2120; active = well fitted curve in the direction sought with a large enough effect in the signal ratio, with a control signal flat, not every such curve was filed as active; the % refers to the signal ratio; note: 0% is about no effect). The gist of the method: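 HRE-bla ME-180 cells in Opti-MEM with 0.5% dialyzed FBS, pre-plated 4-5 h, then compound titration for 17 h at 37 degrees Celsius. CCF4 loaded 2.5 h at room temperature; 460/530 nm ratio gave %Activity and AC50 for induction.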

Structures are written as SMILES. Values without a mark were called inactive. Results filed as inconclusive are left out. Calls of active or inactive are those of the source. Unless noted, calls come from the whole dose curve; as a rule, active = well fitted curve in the direction sought with a large enough effect; inconclusive = small, poorly fitted or top-dose-only effect, or another doubt; inactive = no such curve, though single readings can be large; an effect the other way counts as inactive or inconclusive.

Cytochrome P450 2D6 (Homo sapiens), sequence (P10635 whole entry, looked up): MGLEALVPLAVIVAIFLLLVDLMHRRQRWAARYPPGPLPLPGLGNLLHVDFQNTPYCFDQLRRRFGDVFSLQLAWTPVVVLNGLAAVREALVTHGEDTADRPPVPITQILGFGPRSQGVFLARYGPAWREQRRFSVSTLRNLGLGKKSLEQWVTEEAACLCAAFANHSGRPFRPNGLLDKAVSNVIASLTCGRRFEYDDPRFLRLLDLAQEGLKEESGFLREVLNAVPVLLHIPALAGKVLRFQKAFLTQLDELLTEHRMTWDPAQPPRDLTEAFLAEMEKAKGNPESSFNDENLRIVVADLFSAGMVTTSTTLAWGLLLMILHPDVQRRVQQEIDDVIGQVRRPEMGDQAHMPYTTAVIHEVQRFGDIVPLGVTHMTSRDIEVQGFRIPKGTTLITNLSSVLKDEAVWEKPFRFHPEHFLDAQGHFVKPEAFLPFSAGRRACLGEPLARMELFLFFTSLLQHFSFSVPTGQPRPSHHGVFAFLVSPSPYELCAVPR

With `c1ccc(N2CCC3(CCNCC3)CC2)cc1`, the Potency in [1] was greater than 11.4 µM.

With `CNC[C@H](O)c1ccc(O)cc1`, the Potency result in assay [2], in assay [3], in [4], in assay [5], in assay [6] and in assay [7] was “inactive” throughout. Also, the Potency entry in [8], in assay [9], in assay [10], in [11], in assay [12] and in assay [13] was “inactive” throughout. The Potency result in [14], in [15], in [16], in assay [17] and in assay [18] was “inactive” each time.

For `COc1ccc(NC(=O)N2CCC3(CC2)CCN(C(=O)Oc2ccccc2)CC3)cc1`, the Potency in assay [1] was greater than 11.4 µM.

Turning to `COc1ccc2c(c1OC)C(=O)O[C@H]2[C@H]1c2cc3c(cc2CCN1C)OCO3`, in assay [2], the Potency result is “inactive”.

Consider `ClC1=C(Cl)C2(Cl)C3C(Cl)C=CC3C1(Cl)C2(Cl)Cl` (configuration not stated), for which the caspase-3 activation in assay [19] is 2.29%. The result in assay [20] was inactive.

`COc1ccc2c(c1OC)CN1CCc3cc4c(cc3[C@H]1C2)OCO4`: the Potency in assay [2] is 0.0631 µM (active); in assay [5] it was 2.03 µM (active); in assay [11], 2.56 µM (active); in [12] it was 4.55 µM (active); in assay [14] it was 2.51 µM (active); in assay [16] it was 3.16 µM (active). The Potency in assay [18] is 2.28 µM (active).

As to `CN1CCc2cc3c(cc2[C@@H]1[C@@H]1OC(=O)c2c1ccc1c2OCO1)OCO3`, in assay [2], the Potency entry was “inactive”.

Consider `O=C(O)CNCP(=O)(O)O`, for which the Potency in assay [1] was greater than 11.4 µM.

For `ClC1=C(Cl)C2(Cl)C3C4C=CC(C4)C3C1(Cl)C2(Cl)Cl` (configuration not stated), the caspase-3 activation in assay [19] is -0.505% [at 91.7 µM]. Moreover, in [20], the compound was classed as inactive.

Take `C[C@@]12CC[C@H]3[C@@H](CC[C@@H]4C[C@H]5S[C@H]5C[C@]43C)[C@H]1CC[C@H]2O`: the Potency entry in assay [3], in assay [4], in [5], in assay [6], in assay [7] and in assay [8] was “inactive” throughout. Further, the Potency result in assay [9], in [10], in [11], in assay [12], in [14] and in [15] was “inactive” each time. Moreover, the Potency entry in assay [16] and in [17] was “inactive” throughout.

As for `Cc1nc2cnc(N3CCNCC3)nc2n(C)c1=O`, the Potency in assay [1] was greater than 11.4 µM.

As to `C[C@H]1CN(C2CCC(C#N)(c3ccc(F)cc3)CC2)CC[C@@]1(C(=O)O)c1ccccc1` (some centres not stated), the Potency entry in [3], in assay [4], in assay [5], in [6], in assay [7] and in [8] was “inactive” each time. Besides, the Potency entry in assay [9], in assay [10], in assay [11], in assay [12], in assay [13] and in assay [14] was “inactive” each time. Besides, the Potency entry in assay [15], in assay [16], in assay [17] and in assay [18] was “inactive” throughout.

For the compound `c1ccc(N=Nc2ccccc2)cc1`, the caspase-3 activation in assay [19] was 1.95%. In addition, in assay [20], the outcome was inactive.

With `CC(C)NC(=O)N1CCC2(CCNCC2)CC1`, in assay [1], the Potency was greater than 11.4 µM.

As for `O=C(Oc1ccccc1)N1CCC2(CCCN(C(c3ccccc3)c3ccccc3)C2)CC1`, the Potency in assay [1] was greater than 11.4 µM.

As to `CC(C)c1c(CN(C)[C@@H](C)Cc2ccccc2)n(C)n(-c2ccccc2)c1=O`, the Potency result in assay [3], in assay [4], in assay [5], in assay [6], in assay [7] and in assay [8] was “inactive” each time. The Potency entry in assay [9], in assay [10], in assay [11], in assay [12], in [14] and in assay [15] was “inactive” throughout. Moreover, the Potency entry in assay [16] and in [17] was “inactive” each time.
